This is a sample that favours compounds with a hit; in the whole collection about 2.3% have one here.
TAG inh: inhibitors of triacylglycerol accumulation; 0.66% of 230,000 active; inhibition, % at 12.5 µM; H9c2 cells, Nile Red lipid (TAG) fluorescence; cells loaded with 200 µM oleic acid; AID 651582;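 active = pattern-corrected inhibition of lipid staining of at least 50% with the nuclear-stain viability signal not falling by more than 50%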
Jurkat NFkB inh: inhibitors of the PMA/ionomycin-induced NF-kB reporter in Jurkat cells | 0.53% of 330,000 active | inhibition, % at 4 µM | AID 435003 | PMA/ionomycin-induced NF-kB luciferase reporter, luminescence; in the data active = inhibition above about 50%
aSyn 5UTR inh: 5' untranslated region of α-synuclein, MLPCN primary screen. alpha-synuclein 5'UTR reporter, inhibitor activity. inhibition, % (tested at 7.5 µM). 0.82% of 300,000 active; in the data active = inhibition above about 60%;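 note: H4 neuroglioblastoma cells stably carrying SNCA 5'UTR luciferase fusion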
Shn3 3UTR inh: reduces Shn3 3'UTR luciferase signal in osteoblasts | Clone20 osteoblast Shn3 3'UTR firefly luciferase, 24 h | inhibition, % at 12.5 µM | 0.52% of 360,000 active;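 active = mean inhibition of at least 75% with every replicate also reaching 75%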
697 NFkB inh: inhibitors of the PMA/ionomycin-induced NF-kB reporter in 697 B cells. 697 B-cell NF-kB luciferase reporter, 16 h. inhibition, % at 4 µM. 0.33% of 330,000 active. AID 435022; in the data active = inhibition above about 35%
Gli-Sufu antag: antagonists of Gli-Sufu signaling. inhibition, % at 5 µM. 0.74% of 340,000 active. Sufu-KO-LIGHT fibroblasts, Gli luciferase reporter luminescence. AID 588413;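 active = inhibition above about 55%, limit read from the data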
Gli-Sufu confirm: Gli-SUFU antagonism confirmation, single concentration; shares compounds with Gli-Sufu antag; Sufu-KO-LIGHT cells, Gli luciferase reporter, luminescence; inhibition, % at 5 µM; 40% of 2,500 active;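 active = mean inhibition at 5 µM reaching about 45%, limit read from the data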
Gli cytotox: cytotoxic in Gli-SUFU antagonist counter-screen; shares compounds with Gli-Sufu antag; Sufu-KO-LIGHT cells cytotoxicity, ATP luminescence; cytotoxicity, % at 5 µM; 32% of 2,500 active;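 active = mean cytotoxicity at 5 µM above about 25%, limit read from the data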;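 note: cells exposed to compound overnight for roughly 16 to 18 hours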
Wnt3a counter: inhibits Wnt3a reporter, counter-screen for Gli-SUFU antagonists. shares compounds with Gli-Sufu antag. Wnt-LIGHT cells, Wnt3a-driven luciferase reporter, luminescence. inhibition, % at 6.25 µM. 20% of 2,500 active. AID 651995;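 active = mean inhibition above about 25%, limit read from the data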
Numbers stand for hits; 0 = inactive; - = no result given.

SMILES	TAG inh	Jurkat NFkB inh	aSyn 5UTR inh	Shn3 3UTR inh	697 NFkB inh	Gli-Sufu antag	Gli-Sufu confirm	Gli cytotox	Wnt3a counter
CCc1nnc(NC(=O)C(C)C)s1	0	0	0	0	0	93	0	0	0
N#CC1=C(N)N2C(=C(C#N)C1c1ccc(Br)cc1)Nc1ccccc12 (stereo not drawn)	-	0	0	-	0	58.1	82.7	37.0	66.6
CN1/C(=C\C=N\NC(=O)c2ccc(O)cc2)C(C)(C)c2ccccc21	-	0	0	88.3	0	75.6	65.1	25.5	0
N/C(=N\OC(=O)c1ccc(Cl)cc1)c1ccc(Cl)cc1	0	0	0	0	0	0	-	-	-
COc1ccccc1NC(=O)N1CCCC1	-	0	0	0	0	0	-	-	-
CCC(=O)N1CCc2cc(Br)cc(S(=O)(=O)N3CCC(C(=O)NC(C)(C)C)CC3)c21	-	0	0	0	0	0	0	0	0
CCCc1cc(C(=O)Nc2ccc(C)cc2)no1	0	0	0	0	0	0	-	-	-
Cc1ccc(-c2noc(CCC(=O)N3CCN(c4cccc(C(F)(F)F)c4)CC3)n2)cc1	0	0	0	0	0	0	-	-	-
CC(=O)c1ccc(NC(=O)/C=C/c2ccc(C)cc2)cc1	0	0	0	0	0	0	-	-	-
O=C(COc1ccccc1)Nc1nnc(S(=O)(=O)N2CCCCC2)s1	-	0	0	0	0	0	0	0	0
CN1/C(=C\C(=O)COC(=O)c2ccco2)C(C)(C)c2ccccc21	0	0	0	0	0	0	-	-	-
Cc1cccnc1Nc1nc(-c2ccc(O)cc2O)cs1	0	0	0	0	0	0	-	-	-
Cc1c(NS(=O)(=O)c2cccc(C(=O)NCc3ccccc3Cl)c2)c(=O)n(-c2ccccc2)n1C	0	0	-	0	0	0	-	-	-
CSc1ccccc1OCc1cc(C(=O)N(C)CCn2nc(C)cc2C)no1	-	0	0	0	0	0	-	-	-
O=C1NC(c2ccc(-c3ccccc3[N+](=O)[O-])o2)C(C(=O)c2ccc(F)cc2)C(O)(C(F)(F)F)N1 (stereo not drawn)	-	0	0	0	0	0	-	-	-
CC(C)n1c(=O)c2ccccc2n1Cc1cn(CCc2c[nH]c3ccccc23)nn1	-	-	-	0	-	-	-	-	-
COc1ccccc1-c1c(-c2ccc(OCC(=O)NN)cc2O)n[nH]c1C(F)(F)F	-	0	0	0	0	0	-	-	-
COc1ccc(OCC(O)Cn2c(=N)n(Cc3ccccc3)c3ccccc32)cc1 (stereo not drawn)	0	0	0	0	0	0	0	30.9	0
O=C1c2cccnc2C(=O)N1c1ccccc1-c1ccccc1	0	0	0	0	0	0	-	-	-
CCCCC(=O)Nc1cccc(NC(=O)c2cccc(Br)c2)c1	-	0	0	0	0	0	-	-	-
Cc1cc(Nc2ccccc2Cl)c2ccccc2n1	0	0	0	0	0	0	-	-	-
COc1cccc(COc2cc3ccccc3nc2C)c1	0	0	0	0	0	0	58.4	30.5	0
CCOC(=O)Cn1c(Br)nc2c1c(=O)[nH]c(=O)n2C	-	0	0	0	0	99	0	0	0
CN(C)c1ccc(C=C2C=Cc3ccccc32)cc1	0	-	-	0	-	0	-	-	-
COc1ccccc1-c1cc(NC=O)c2ncc(-c3cccc(C(C)=O)c3)n2c1	0	-	-	0	-	-	-	-	-
SMILES	TAG inh	Jurkat NFkB inh	aSyn 5UTR inh	Shn3 3UTR inh	697 NFkB inh	Gli-Sufu antag	Gli-Sufu confirm	Gli cytotox	Wnt3a counter
O=Cc1cn(-c2ccccc2)nc1-c1cccnc1	0	0	0	0	0	0	0	0	0
CCOC(=O)C1=C(CCc2ccccc2)NC(=O)NC1c1cccc([N+](=O)[O-])c1 (stereo not drawn)	0	0	0	0	0	0	-	-	-
C=COC(=O)NC1CCc2cc(OC)c(OC)c(OC)c2-c2ccc(SC)c(=O)cc21 (stereo not drawn)	0	-	-	0	-	66	64	63	40
Cc1cnc(C(=O)OC(C)C(=O)Nc2ccc(Cl)cn2)cn1 (stereo not drawn)	0	0	0	0	0	0	-	-	-
S=C(NCCSCc1ccc(Cl)cc1Cl)Nc1ccccc1	0	0	0	0	0	0	-	-	-
Cc1cc2c(cc(C(=O)OCC(=O)NCc3cccs3)n2C(C)C)o1	-	0	0	0	0	0	0	55.6	0
CC1CCCCC1NC(=O)CN1CCN(S(=O)(=O)c2ccc(Br)s2)CC1 (stereo not drawn)	0	0	-	0	0	0	-	-	-
Cc1cc(C(=O)CN2CCC(C)CC2)c(C)n1-c1ccccc1F	-	0	0	0	0	70.1	76.2	33.7	83.4
COc1ccc(N2CCN(C3CCCN(S(=O)(=O)c4ccc(C)cc4C)C3)CC2)cc1 (stereo not drawn)	-	0	0	0	0	59.8	0	0	0
O=C(C1CCCCC1)N1CCCn2c1nc1ccccc12	-	0	0	0	0	0	-	-	-
CNc1ccccc1C(C)(C)c1cc(-c2cccc(Br)c2)no1	0	0	0	86	0	71	75	0	26
COc1ccc(CNCC(O)(c2ccccc2)c2ccccc2)cc1OC	0	0	0	0	0	0	0	0	0
COc1ccc(CCN(C(=O)Cn2nnc3ccccc32)C(C(=O)NCC2CCCO2)c2ccncc2)cc1OC (stereo not drawn)	0	0	0	0	0	0	-	-	-
COc1ccc(C2(c3ccc(OC(C)=O)cc3OC(C)=O)CC(c3ccccc3)NC(=S)N2)cc1 (stereo not drawn)	0	0	0	0	0	62.0	0	0	0
CC1CC(C)CN(CCCNC(=O)c2ccc(CS(=O)(=O)Cc3cccc(Cl)c3)o2)C1 (stereo not drawn)	-	0	0	0	0	0	0	0	0
COc1ccc(S(=O)(=O)N2c3ccccc3OCC2CC(=O)O)cc1 (stereo not drawn)	-	0	0	0	0	0	-	-	-
c1cnc2ccc(C(c3nnnn3C3CCCCC3)N3CCN(C4CCCCC4)CC3)cc2c1 (stereo not drawn)	0	0	0	0	0	65	80	36	0
c1ccc(COc2cccc(-c3cc4nc(NCCCn5ccnc5)ccn4n3)c2)cc1	0	-	-	0	-	-	-	-	-
CCOC(=O)SC1=N/C(=C\c2ccc(N(C)C)cc2)C(=O)S1	-	0	0	0	0	0	-	-	-
CC1CCCCC1NS(=O)(=O)c1ccc(S(=O)(=O)NCc2ccncc2)cc1 (stereo not drawn)	-	0	0	-	0	67.1	58.9	0	0
CCC(C(=O)Nc1ccc2c(c1)OCCO2)n1c(=O)[nH]c2ccccc2c1=O (stereo not drawn)	-	0	0	0	0	0	0	0	48
O=C(C1CCN(CCCc2ccccc2)CC1)N(CCc1ccccc1)Cc1ccccc1	-	0	0	0	0	56	0	0	0
Nc1cc2nc[nH]c2cc1N	0	0	0	0	0	62.6	0	0	0
CCOC(=O)Cc1ccc(NC(=O)c2ccccc2Br)cc1	0	0	0	0	0	0	-	-	-
COc1cccc(/C=C/c2ccncc2)c1OC	0	0	0	0	0	56.3	45.5	0	0
O=[N+]([O-])c1ccc(F)cc1OCc1nc(-c2cccs2)no1	0	-	0	0	-	0	-	-	-
CCc1nc2ccc(C(=O)N(C)Cc3ccccc3)cn2c1N(CC)CCN(C)C	0	-	-	0	-	-	-	-	-
